Most compounds without a hit are left out; they make up all but 3.5% or so of the library.
TEAD-YAP inh = TEAD-YAP interaction inhibition | inhibition, % at 9.12 µM | AID 1259422 | HEK-TIYL cells, TEAD-Gal4/YAP UAS-luciferase luminescence | 640,000 tested, 1.4% active; in the data active = inhibition above about 32%
FBW7 act = activators of human E3 ligase FBW7. 650,000 tested, 0.13% active. normalized activity (activation), % at 26.1 µM. AlphaScreen FBW7–phospho-cyclin E peptide binding, activator screen. Q969H0; in the data active = normalized activity above about 1.9%;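 note: purified mutant Fbw7 with reduced substrate affinity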
GPR151 activ = human GPR151 activation; activation, % at 11.2 µM; 650,000 tested, 1% active; PathHunter beta-arrestin GPR151 cells, luminescence; Q8TDV0; in the data active = activation above about 4.9%
MITF inh = human MITF inhibition, primary screen; O75030; inhibition, % at 2.6 µM; AID 1259374; AlphaScreen MITF homodimerization, bead proximity signal; 650,000 tested, 0.91% active; in the data active = inhibition above about 50%
Target sequence (O75030 whole entry, looked up): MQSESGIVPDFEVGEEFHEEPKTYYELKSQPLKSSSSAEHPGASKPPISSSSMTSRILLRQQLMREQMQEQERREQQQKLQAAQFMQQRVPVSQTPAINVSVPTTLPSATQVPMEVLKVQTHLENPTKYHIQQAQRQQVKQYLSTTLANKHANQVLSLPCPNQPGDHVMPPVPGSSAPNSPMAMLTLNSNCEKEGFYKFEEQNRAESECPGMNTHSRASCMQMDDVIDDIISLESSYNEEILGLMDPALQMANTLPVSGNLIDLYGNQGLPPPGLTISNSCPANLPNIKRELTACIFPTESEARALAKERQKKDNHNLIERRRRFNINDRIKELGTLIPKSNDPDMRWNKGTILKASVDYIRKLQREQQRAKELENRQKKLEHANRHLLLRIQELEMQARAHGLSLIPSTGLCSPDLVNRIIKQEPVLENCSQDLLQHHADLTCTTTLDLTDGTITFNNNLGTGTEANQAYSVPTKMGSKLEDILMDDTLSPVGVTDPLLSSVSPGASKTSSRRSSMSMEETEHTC
MITF inh conf = confirmation of human MITF inhibitors. 4,700 tested, 16% active. AID 1259372. inhibition, % at 2.6 µM. AlphaScreen MITF homodimerization, biotin/His-MITF beads. shares compounds with MITF inh;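 active = inhibition above a cutoff derived from the DMSO control wells, cut at about 28% in these data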;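 note: inhibitors lower the bead chemiluminescence by keeping MITF from dimerizing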
AlphaScreen DR = optically interferes with AlphaScreen signal in dose response | IC50, µM | shares compounds with MITF inh | 480 tested, 6% active | AlphaScreen optical interference counterscreen, cell-free; call rule not given here
AS interf ctr = counter-screen: compounds optically interfering with AlphaScreen; shares compounds with MITF inh; LysRS AlphaScreen counterscreen, signal interference, triplicate; inhibition, % at 2.6 µM; 4,700 tested, 7.6% active; AID 1259376;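 active = inhibition above a cutoff derived from the DMSO control wells, cut at about 30% in these data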
Hits are given with their value; – = inactive; · = not tested or not shown.

SMILES	TEAD-YAP inh	FBW7 act	GPR151 activ	MITF inh	MITF inh conf	AS interf ctr	others
Cc1cc(NC(=O)CNCCc2ccccc2)no1	–	–	–	–	·	·
Cc1ccc(CSc2nnc(-c3ccncc3)n2CCCN(C)C)cc1	–	–	–	71.8	–	–
c1cnc2c(CN3CCc4nncn4CC3)cccc2c1	–	–	–	–	·	·
O=C(/C=C/c1cccc(I)c1)Nc1nc2ccccc2s1	–	–	–	–	·	·
FC(F)(F)c1ccc(CN2CCN(Cc3cccnc3)CC2)cc1	–	–	–	80.8	–	–
Cc1ccc2c(c1)N(CC(=O)OC(CC(C)C)C(=O)NC1CCCC1)C(=O)CO2 (stereo not given)	–	–	–	54	–	–
C=COCCSc1nnnn1-c1ccc2c(c1)OCO2	–	–	–	–	·	·
O=C(CN1CCOC1=O)N1CCCC(CNC(=O)C2(c3ccc(Cl)cc3)CC2)C1 (stereo not given)	–	–	–	–	·	·
O=[N+]([O-])c1cc(C2C=C(c3ccc(Cl)cc3)Nc3nnnn32)ccc1Cl (stereo not given)	–	–	–	64.5	–	–
CN(C)CCCCOc1ccc([N+](=O)[O-])cc1	–	–	–	77	–	–
O=[N+]([O-])c1cc(CN2CCc3ccccc3C2)c(O)c2ncccc12	–	–	–	–	·	·
CCN1CCN(C/C=C/c2ccccc2OC)CC1	–	–	–	51	–	–
O=C(c1ccncc1)N1CCN(Cc2c[nH]c3ccccc23)CC1	–	–	–	56.3	–	–
COc1cccc(C=O)c1OCCCCN1CCN(C)CC1	–	–	–	66	–	–
CC(O)(CNCCN1CCOCC1)COc1ccc(Cl)cc1 (stereo not given)	–	–	–	55	73	–	AlphaScreen DR=–
CCc1ccc(CN2CCN(Cc3cccnc3)CC2)cc1	–	–	–	76.6	–	–
CN(Cc1ccccc1)C1CC(=O)N(c2ccc(Cl)c(Cl)c2)C1=O (stereo not given)	–	–	–	–	·	·
CSc1ccc(CN2CCN(CC3CC4C=CC3C4)CC2)cc1 (stereo not given)	–	–	–	62	–	–
Cn1c2c(c(=O)n(C)c1=O)C(c1ccc(F)cc1)C1=C(CC(C)(C)CC1=O)N2 (stereo not given)	–	–	–	–	·	·
COc1ccc(CCNC(=O)CN2CCN(Cc3nc(-c4ccco4)cs3)CC2)cc1OC	–	–	–	70	28	–	AlphaScreen DR=–
Cc1ccc(C(=O)Nc2cc3cc(Br)ccc3oc2=O)cc1C	–	–	–	–	·	·
CCc1ccc(CN2CCN(CC3CC=CCC3)CC2)cc1 (stereo not given)	–	–	–	69.3	–	–
Cc1nc2ccccn2c1C(=O)NCc1ccccc1	–	–	–	–	·	·
Cc1ccc(C)n1C(CC(=O)O)c1ccsc1 (stereo not given)	–	–	–	80	68	–	AlphaScreen DR=–
Cc1ccc(S(=O)(=O)C(CNC(=O)c2ccco2)c2cccs2)cc1 (stereo not given)	–	–	–	95	83	–	AlphaScreen DR=–
SMILES	TEAD-YAP inh	FBW7 act	GPR151 activ	MITF inh	MITF inh conf	AS interf ctr	others
COc1cc(CN2CCOCC2)ccc1OCc1ccccc1	–	–	–	–	·	·
CC1=NN(c2ccc(S(N)(=O)=O)cc2)C(=O)/C1=C\c1ccc(-c2cc(C)c(C)cc2[N+](=O)[O-])o1	–	–	–	–	·	·
CCOC(=O)c1cnc(-n2[nH]c3c(c2=O)CCCC3)[nH]c1=O	–	–	–	88.2	47.1	63.9
CCc1cc2c(cc3c(=O)n(CC(=O)NC4CCCCCC4)ncn32)s1	–	–	–	–	·	·
CCC(C)NCCOCCOc1ccc(C)cc1 (stereo not given)	–	–	–	–	·	·
CN(C)CCCN(CCCN(C)C)Cc1ccc(C(F)(F)F)cc1	–	–	–	53.6	–	–
CNC(=O)/C(C#N)=C/c1ccc(-c2cccc(Cl)c2Cl)o1	–	–	–	–	·	·
CCCCOC(=O)c1ccc2c(c1)C(=O)N(c1cccc(Cl)c1Cl)C2=O	–	–	–	–	·	·
Fc1cccc(CN2CCN(C3CCCCCC3)CC2)c1	–	–	–	65.9	–	–
CN1C=CC(=C2C(=O)c3ccccc3C2=O)C=C1	–	–	–	–	·	·
O=[N+]([O-])c1cc2c(cc1CN1CCCCCC1)OCO2	–	–	–	52	–	–
C=CCSc1nnc2c(n1)OC(c1ccccc1OCCC)N(C(C)=O)c1ccccc1-2 (stereo not given)	–	–	–	–	·	·
Cc1cc(C)c(C=Nc2ccccc2C(N)=O)c(C)c1	–	–	–	–	·	·
Cc1cccc(CN2CCN(C3CCC(C)CC3)CC2)c1 (stereo not given)	–	–	–	55.4	27.9	–	AlphaScreen DR=–
CCCCOc1ccc(C(=O)Nc2nnc(CC)s2)cc1	–	–	–	–	·	·
CCN1CCN(c2cc(C)c3ccc(OC)cc3n2)CC1	–	–	–	64	–	–
CNc1oc(-c2ccco2)nc1S(=O)(=O)c1ccc(Br)cc1	–	–	–	74	–	–
CCOc1ccc(-c2ccc(NC(=O)c3c(OC)cccc3OC)cc2)nn1	–	–	–	99	–	–
Cc1nc2cc(C(=O)NCc3ccccc3Cl)ccc2n1-c1ccc(Br)cc1	–	–	–	–	·	·
CCCCOc1ccc(C(=O)N/C(=C\c2ccco2)C(=O)OC)cc1	–	–	–	–	·	·
COc1cccc(CN2CCCC(C(=O)NN)C2)c1OC (stereo not given)	–	–	–	55.0	–	–
O=C(CNCc1cccnc1)Nc1ccccc1N1CCOCC1	–	–	–	102.3	–	–
COCCNC(=O)C1CCN(Cc2cc(OC)ccc2OC)CC1	–	–	–	–	·	·
O=C(NCc1ccco1)C1CN(C(=O)c2ccc(F)c(F)c2)C1	–	–	–	–	·	·
O=S(=O)(Cc1ccc(Cl)cc1)NCCN1CCOCC1	–	–	–	72	–	–
SMILES	TEAD-YAP inh	FBW7 act	GPR151 activ	MITF inh	MITF inh conf	AS interf ctr	others
O=C(Cc1cccs1)Nc1cc(F)cc(F)c1	–	–	–	–	·	·
O=C(Nc1ccc2c(c1)N(C(=O)c1ccco1)CC2)c1cccs1	–	–	–	–	·	·
CCNc1nc(NC(C)C)nc(N(C)n2cnnc2)n1	–	–	–	–	·	·
COc1ccc(NC(=O)COc2ccc(Cl)cc2Br)c(OC)c1	–	–	–	–	·	·
Cc1sc2ncnc(Sc3nnc4ccccn34)c2c1C	–	–	–	–	·	·
CCOC(=O)C1=CN(C)C=C(C(=O)OCC)C1c1cc(OC)ccc1OC	–	–	–	–	·	·
COC(=O)C(=Cc1ccc(OC)c(C(=O)O)c1)C(=O)OC	–	–	–	63.5	–	–
CN1CC(=O)N2CCN(C(=O)NC3CCCCC3)C[C@@H]2C1=O	–	–	–	74	74	–	AlphaScreen DR=–
COc1ccc(/C=C(\NC(=O)c2ccccc2Cl)C(=O)N2CC3CC(C2)c2cccc(=O)n2C3)cc1OC (stereo not given)	–	–	–	–	·	·

Screens (PubChem BioAssay)
